# Test results from PubChem BioAssay (Tox21).
# Inconclusive results are not listed. Entries that show only a call come without a potency. Activity calls are given as the source filed them. Calls come from the whole dose curve; as a rule, active = well fitted curve in the direction sought with a large enough effect in the repeat runs; inconclusive = weak or mixed curves; inactive = no such curve, though single readings can be large; an effect the other way counts as inactive or inconclusive.
# Experiment: qHTS RealTime-Glo MT Cell Viability Assay in HepG2 cells - 40 hour (AID 1224870); note: nearly all actives have a fitted effect of over 50% in size
# Settings: RealTime-Glo luminescence; series mostly up to 76.8 µM
# In short: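 HepG2 cells mixed with RealTime-Glo MT reagents (NanoLuc plus cell-permeant prosubstrate) were seeded at 600 cells/well, incubated 5 h at 37 C/5% CO2, then pinned with compounds in DMSO; nonlytic luminescence tracked viability during 40 h treatment.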
# Potency is the fitted concentration of half-maximal effect.
SMILES,Potency,"activity change, negative = cytotoxic"
O=C(NCC1CN(c2ccc(N3CCOCC3=O)cc2)C(=O)O1)c1ccc(Cl)s1 (stereo not given),inactive,–
CC(COCCO)OCCO (stereo not given),inactive,–
CCC(C)(C)CC,inactive,–
CCN(CC)CCNc1ccc(CNC=O)c2sc3ccc(OC)cc3c(=O)c12,17.4 µM (active),–
CC[N+](C)(CC)CCOC(=O)C(O)(c1ccccc1)C1CCCCC1 (stereo not given),inactive,–
CN1CCC(N(Cc2cccs2)c2ccccc2)CC1,inactive,–
C=C(C)C(=O)OCC,inactive,–
C[N+]1(CC2COC(c3ccccc3)(C3CCCCC3)O2)CCCCC1 (stereo not given),23.9 µM (active),–
NCCCN1CCOCC1,inactive,–
CC(=O)[O][Al],inactive,–
NC(=O)C(c1ccccc1)(c1ccccc1)[C@@H]1CCN(CCc2ccc3c(c2)CCO3)C1,inactive,–
CC(=O)[O][Al][O]C(C)=O,inactive,–
CCCCOC(=O)CCCCCCCC(=O)OCCCC,inactive,–
CCCCC(CC)COC(=O)CCCCCCCCC(=O)OCC(CC)CCCC (stereo not given),inactive,–
CN(C)CCOC(c1ccccc1)c1ccc(Br)cc1 (stereo not given),inactive,–
O=C(OCCCCCCOC(=O)c1ccccc1)c1ccccc1,inactive,–
C[Si](C)(CCCN)O[Si](C)(C)CCCN,inactive,–
CCC(C)O (stereo not given),inactive,–

SMILES,Potency,"activity change, negative = cytotoxic"
Nc1cccc([N+](=O)[O-])c1,inactive,–
NS(=O)(=O)c1ccc(N2CCCCS2(=O)=O)cc1,inactive,–
Cc1ncc(CO)c(C=O)c1O,inactive,–
OC[C@H]1O[C@@H](OCCc2ccc(O)cc2)[C@H](O)[C@@H](O)[C@@H]1O,inactive,–
Nc1ccc([N+](=O)[O-])c(C(F)(F)F)c1,inactive,–
O=C(O)c1nc(Cl)c(Cl)c(Cl)c1Cl,inactive,–
CC(C)OC(=O)C(C)N(C(=O)c1ccccc1)c1ccc(F)c(Cl)c1 (stereo not given),inactive,–
C[C@@H](c1ncncc1F)C(O)(Cn1cncn1)c1ccc(F)cc1F (stereo not given in full),inactive,–
OC(C#CCN1CCCC1)(c1ccccc1)c1ccccc1,inactive,–
CCC(Cl)CCC(Cl)C(Cl)CC(Cl)C(Cl)C(Cl)CCl (stereo not given),inactive,–
O=[N+]([O-])c1ccc(NCCO)c(OCCO)c1,inactive,–
CC(C)(O)c1ccc(CNC(=O)c2cccnc2Oc2ccc(F)cc2)cc1,inactive,–
CC(CSC(=O)c1ccccc1)C(=O)N1C[C@@H](Sc2ccccc2)C[C@H]1C(=O)O (stereo not given in full),–,2.68% [at 15.8 µM] (inactive)
CCCCC/C=C\C/C=C\CCCCCCCC(=O)NC(C)c1ccccc1 (stereo not given),inactive,–
CN1Cc2cc(C(=O)N3CCC(C4CCNCC4)CC3)ccc2NC(CC(=O)O)C1=O (stereo not given),inactive,–
COc1cc2nc(N(C)CCCNC(=O)C3CCCO3)nc(N)c2cc1OC (stereo not given),inactive,–
COC(C)(C)CCO,inactive,–

# Experiment: A CellTox Green Cytotoxicity Assay to monitor cytotoxicity in HEK293 cells - 40 hour (AID 1224871); note: nearly all actives have a fitted effect of over 45% in size
# Settings: CellTox Green fluorescence; series mostly up to 76.8 µM
# In short: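 Real-time, in one plate: 600 HEK293 cells/well with dead-cell DNA dye, pinned compound after 5 h, 37 C incubation over 40 h; viable cells give no appreciable fluorescence.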
SMILES,Potency,cytotoxicity increase
O=C(NCC1CN(c2ccc(N3CCOCC3=O)cc2)C(=O)O1)c1ccc(Cl)s1 (stereo not given),inactive,–
CC(COCCO)OCCO (stereo not given),inactive,–
CCC(C)(C)CC,inactive,–
CCN(CC)CCNc1ccc(CNC=O)c2sc3ccc(OC)cc3c(=O)c12,19.5 µM (active),–
CC[N+](C)(CC)CCOC(=O)C(O)(c1ccccc1)C1CCCCC1 (stereo not given),inactive,–
CN1CCC(N(Cc2cccs2)c2ccccc2)CC1,19 µM (active),–
C=C(C)C(=O)OCC,inactive,–
C[N+]1(CC2COC(c3ccccc3)(C3CCCCC3)O2)CCCCC1 (stereo not given),inactive,–
NCCCN1CCOCC1,inactive,–
CC(=O)[O][Al],inactive,–
NC(=O)C(c1ccccc1)(c1ccccc1)[C@@H]1CCN(CCc2ccc3c(c2)CCO3)C1,21.3 µM (active),–
CC(=O)[O][Al][O]C(C)=O,inactive,–
CCCCOC(=O)CCCCCCCC(=O)OCCCC,inactive,–
CCCCC(CC)COC(=O)CCCCCCCCC(=O)OCC(CC)CCCC (stereo not given),inactive,–
CN(C)CCOC(c1ccccc1)c1ccc(Br)cc1 (stereo not given),inactive,–
O=C(OCCCCCCOC(=O)c1ccccc1)c1ccccc1,inactive,–
C[Si](C)(CCCN)O[Si](C)(C)CCCN,inactive,–
CCC(C)O (stereo not given),inactive,–

SMILES,Potency,cytotoxicity increase
Nc1cccc([N+](=O)[O-])c1,inactive,–
NS(=O)(=O)c1ccc(N2CCCCS2(=O)=O)cc1,inactive,–
Cc1ncc(CO)c(C=O)c1O,inactive,–
OC[C@H]1O[C@@H](OCCc2ccc(O)cc2)[C@H](O)[C@@H](O)[C@@H]1O,inactive,–
Nc1ccc([N+](=O)[O-])c(C(F)(F)F)c1,inactive,–
O=C(O)c1nc(Cl)c(Cl)c(Cl)c1Cl,inactive,–
CC(C)OC(=O)C(C)N(C(=O)c1ccccc1)c1ccc(F)c(Cl)c1 (stereo not given),inactive,–
C[C@@H](c1ncncc1F)C(O)(Cn1cncn1)c1ccc(F)cc1F (stereo not given in full),inactive,–
OC(C#CCN1CCCC1)(c1ccccc1)c1ccccc1,inactive,–
CCC(Cl)CCC(Cl)C(Cl)CC(Cl)C(Cl)C(Cl)CCl (stereo not given),inactive,–
O=[N+]([O-])c1ccc(NCCO)c(OCCO)c1,inactive,–
CC(C)(O)c1ccc(CNC(=O)c2cccnc2Oc2ccc(F)cc2)cc1,inactive,–
CC(CSC(=O)c1ccccc1)C(=O)N1C[C@@H](Sc2ccccc2)C[C@H]1C(=O)O (stereo not given in full),–,1.14% [at 15.8 µM] (inactive)
CCCCC/C=C\C/C=C\CCCCCCCC(=O)NC(C)c1ccccc1 (stereo not given),inactive,–
CN1Cc2cc(C(=O)N3CCC(C4CCNCC4)CC3)ccc2NC(CC(=O)O)C1=O (stereo not given),inactive,–
COc1cc2nc(N(C)CCCNC(=O)C3CCCO3)nc(N)c2cc1OC (stereo not given),inactive,–
COC(C)(C)CCO,inactive,–
